Vaccinia mCherry – qHTS for Stage-Specific Inhibitors of Vaccinia Orthopoxvirus: mCherry Reporter Primary qHTS | Potency, µM (top dose mostly 36.5 µM), for the others: top-dose activity change, negative = inhibition, actives largely listed as inhibitors | Vaccinia virus mCherry reporter infection, fluorescence | 310,000 tested, 0.63% active; calls by dose curve; tested in A549 cells; further: potency means the concentration at half of the fitted maximal effect; nearly all actives have a fitted effect of over 35% in size
Lassa entry inh – qHTS for Inhibitors of binding or entry into cells for Lassa Virus. Lassa virus pseudotype entry inhibition, cell reporter. Potency, µM (doses to about 37.9 µM), inactives show at the top dose activity change, negative = inhibition, hits mostly inhibitors. 300,000 tested, 1.2% active; calls by dose curve; tested in HEK293 cells; further: potency means the concentration at half of the fitted maximal effect; nearly all actives have a fitted effect of over 50% in size
Vaccinia Venus – qHTS for Stage-Specific Inhibitors of Vaccinia Orthopoxvirus: Venus Reporter Primary qHTS | Vaccinia virus Venus reporter expression, fluorescence | Potency, µM (top dose mostly 36.5 µM), without a hit: at the highest dose activity change, negative = inhibition, usual class: inhibitors | 330,000 tested, 0.46% active | AID 720580, 2013; calls by dose curve; tested in A549 cells; further: potency means the concentration at half of the fitted maximal effect; nearly all actives have a fitted effect of over 30% in size
FMDV antiviral – High Throughput Screening for Foot and Mouth Disease Virus Antivirals; Potency, µM (doses to about 57.9 µM), for the others: at the top dose activity change, negative = inhibition, usual class: inhibitors; AID 1159524, 2015; 410,000 tested, 1.2% active; FMDV antiviral cell-based qHTS; calls by dose curve; tested in HEK293T cells; further: read-out not given here; potency means the concentration at half of the fitted maximal effect; nearly all actives have a fitted effect of over 45% in size
HCMV antiviral – qHTS Assay for inhibitors of the human cytomegalovirus (HCMV) | HFF cells, HCMV-luciferase reporter, 72 h; active compounds read low | 410,000 tested, 4.5% active | activity change, negative = inhibition, % at 57.5 µM; in the data active means activity change below about -60%; inconclusive means no clear call, values can overlap the other calls; inactive means above about -39%
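Screen run at 2 compound doses on HFFs infected with reporter HCMV, MOI 1 PFU/cell. Luciferase activity from cell lysates at 72 h post infection gave inhibition relative to buffer-only and Salinomycin wells.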
MARV entry inh – qHTS for inhibitors of binding or entry into cells for Marburg Virus; Marburg virus pseudotyped entry inhibition, cell reporter; Potency, µM (titrated, usually from 37.8 µM), inactives show top-dose activity change, negative = inhibition, most hits filed as inhibitors; 300,000 tested, 1.8% active; calls by dose curve; tested in HEK293 cells; further: potency means the concentration at half of the fitted maximal effect
Active calls of the source: *; i = inactive; ? = inconclusive; nt = no result shown; [ ] = another dose, or the depositor's remark. Only some compounds are listed: those with a hit (about 6.5% of all), similar ones and a draw of the others. On the % scale 0 is the no-effect control and ±100 the full control effect.

SMILES | Vaccinia mCherry | Lassa entry inh | Vaccinia Venus | FMDV antiviral | HCMV antiviral | MARV entry inh
CC(C)c1c(C(=O)NCc2ccncc2)cnn1-c1nccc(-c2cccs2)n1 | -8.1% | nt | -6.2% | 3.3% | nt | nt
Cc1ccc(C)c(N2CCN(C(=O)CCCN3C(=S)NC(C)(C)CC3C)CC2)c1 (configuration not stated) | -8.9% | ? | -27.0% | 22.4µM* | -63.8* | ?
COc1ccc(C2C=C(c3ccccc3)Nc3nc(NC(=O)c4cccc([N+](=O)[O-])c4)nn32)cc1 (configuration not stated) | 0.4% | 15.6%[46.1 µM] | -6.3% | 16.1% | -8.1 | -10.9%[46.1 µM]
Cc1cc(=O)n(C)c2ccccc12 | i | 17.2%[46.1 µM] | -10.0% | 4.8% | 11.7 | 4.7%[46.1 µM]
Cc1nn(C)c2c1c(C(F)(F)F)cc(=O)n2CC(=O)NC(C)(C)C | 0.2% | -8.2%[46.1 µM] | 2.7% | -24.0% | -12.2 | nt
CCOc1ccc(Nc2nc(N)nc(CN3CCN(c4ccccc4F)CC3)n2)cc1 | -27.7% | ? | ? | ? | ? | ?
COC(=O)c1ccccc1NC(=O)c1c(C)oc2ncn(C)c(=O)c12 | -3.3% | 19.5%[46.1 µM] | -2.7% | 11.9% | -90.9* | 6.5%[46.1 µM]
COc1cccc(CNc2ccc([N+](=O)[O-])cc2C)c1 | -21.9% | ? | -6.2% | -15.0% | 31.7 | -21.5%
COCCn1c(SCC(=O)Nc2ccccc2OC)nc2c(oc3ccccc32)c1=O | nt | nt | nt | ? | -62.5* | nt
N#Cc1nc(-c2ccc(OCc3ccc(Cl)cc3)cc2)oc1N1CCCCCC1 | 16.3% | nt | 5.3% | nt | nt | nt
Cc1c(C(=O)N2CCCC(c3ccccc3)C2)sc2ncnc(NCCc3ccccn3)c12 (configuration not stated) | -13.7% | nt | 2.4% | -11.7% | nt | nt
CCOC(=O)c1c2c(n(C)c1C)C(=O)C(=O)c1ccc(Br)cc1-2 | -6.4% | ? | -8.5% | 8.91µM* | -97.5* | ?
Cc1ccc(CN2C(=O)c3ccccc3NC2c2cc(Br)ccc2O)cc1 (configuration not stated) | ? | ? | -14.7% | -9.4% | -79.4* | ?
COc1ccccc1NC(=O)COC(=O)c1cc(C)oc1C | i | -0.4%[46.1 µM] | -9.9% | -3.6% | -79.2* | 0.5%[46.1 µM]
Cc1ccc(Oc2ccc(OCC(=O)NC(CC(C)C)C(=O)O)cc2)cc1 (configuration not stated) | -2.6% | 0.0% | -1.0% | 1.8% | -64.9* | ?
O=C(Nc1cccc(S(=O)(=O)c2cccc(NC(=O)c3ccco3)c2)c1)c1ccco1 | 7.5% | ? | -14.3% | 35.5µM* | -69.1* | ?
Oc1ccc(C[C@H]2NCCc3cc(O)c(O)cc32)cc1O | -12.3% | ? | -11.3% | 3.0% | 11.2 | 2.82µM*
CC(C)NC(C)Cc1ccc(I)cc1 (configuration not stated) | i | 8.9% | -8.2% | -20.6% | -32.7 | 16.4µM*
Cc1ccc(COC(=O)c2nn(C)c(=O)c3ccccc23)cc1 | -16.9% | ? | -19.6% | ? | -92.0* | 26.5%[46.1 µM]
COc1cc(S(=O)(=O)Nc2ccccc2C)ccc1NC(=O)c1ccncc1 | -10.6% | -16.2% | -2.2% | 52.0% | -71.6* | -11.9%[46.1 µM]
CCOc1ccc(N(CC(=O)NCc2cccs2)S(=O)(=O)c2c(C)noc2C)cc1 | 11.4% | nt | -5.0% | 7.6% | -60.1* | 4.8%
Cc1nc(-c2ccc(-c3ccc(C(=O)N4CCc5cc6c(cc54)C4(CCN(C)CC4)CO6)cc3)c(C)c2)no1 | nt | nt | nt | -17.1% | nt | 5.01µM*
Cc1cccc(OCC(=O)Nc2ccc3c(c2)nc(CCNC(=O)c2ccco2)n3C)c1 | -13.5% | -2.7%[46.1 µM] | -8.3% | -17.2% | -15.8 | -23.9%[46.1 µM]
O=C(Nc1ccccc1O)c1c(O)c2c([nH]c1=O)CCCC2 | 17.8µM* | ? | ? | -15.7% | 92.9 | ?
O=C1c2ccccc2C(=O)C1(c1ccccc1)N1CCN(c2cccc(C(F)(F)F)c2)CC1 | -15.3% | 0.9%[46.1 µM] | -12.8% | -21.6% | -20.0 | ?
SMILES | Vaccinia mCherry | Lassa entry inh | Vaccinia Venus | FMDV antiviral | HCMV antiviral | MARV entry inh
CCCCc1ccc(NC(=O)c2ccc(N(C)S(C)(=O)=O)cc2)cc1 | -10.4% | -19.3% | -23.2% | ? | -80.9* | ?
COc1ccc(Cl)cc1C(Nc1cccnc1)c1ccc2cccnc2c1O (configuration not stated) | 3.55µM* | ? | ? | -19.7% | -6.6 | 11.2µM*
C[C@@](N)(Cc1ccc(O)c(O)c1)C(=O)O | i | nt | -9.2% | -6.5% | nt | ?
Cc1ccc(N(C(=O)CNC(=O)c2ccco2)C(C(=O)NC2CCCC2)c2ccncc2)cc1C (configuration not stated) | 12.3% | nt | 1.5% | -3.3% | -66.7* | -1.4%[46.1 µM]
CC12Cc3cnoc3C=C1CCC1C2CCC2(C)C1CCC2(C)O (configuration not stated) | ? | ? | -27.3% | 35.5µM* | -33.8 | -18.0%
Cc1cc(C)cc(NS(=O)(=O)c2ccc3c(c2)c(=O)n(C)c(=O)n3C)c1 | 5.62µM* | ? | 5.01µM* | nt | ? | ?
CC1CC(C)CN(C(=S)SCc2nc(N)nc(Nc3ccccc3)n2)C1 (configuration not stated) | -15.0%[7.34 µM] | 2.8% | -22.5%[7.34 µM] | 0.0% | -64.8* | ?
COc1cc(=O)n2c(c1C(=O)NC(C)c1ccco1)CCN(Cc1ccc3nsnc3c1)CC2 (configuration not stated) | -10.4% | nt | -3.8% | -0.3% | nt | nt
CC1=NN(c2ccc(C(=O)OC(C)C)cc2)C(=O)/C1=C\C=C\c1ccco1 | nt | -5.2% | nt | -10.9% | 5.1 | -25.1%
Cc1nnc(N2CCC(C(=O)NC3CCCCC3)CC2)c2nn(-c3ccccc3)c(C)c12 | i | 6.3%[46.1 µM] | -8.8% | -14.6% | 28.6 | nt
CCCCCn1c(=O)[nH]c2cc(C(=O)N3CCN(c4cccc(Cl)c4)CC3)ccc2c1=O | -10.4% | -17.0%[46.1 µM] | -9.6% | ? | 2.3 | 27.9%[46.1 µM]
O=C(CNc1ccccc1F)Nc1cc(S(=O)(=O)N2CCCCC2)ccc1Cl | nt | nt | nt | -21.6% | -26.4 | nt
CCCCCCCn1c(=O)c(C(=O)OC)c(N)c2ccccc21 | -5.5%[7.34 µM] | ? | -10.9%[7.34 µM] | 12.6µM* | -89.3* | ?
O=C(CN1CCN(c2ccccc2)CC1)Nc1ccccc1Sc1ccccc1 | -5.9% | ? | -15.7% | -0.9% | -29.1 | 4.47µM*
COc1ccc(CCNC(=O)c2cccc(S(=O)(=O)NC(C)c3ccccc3)c2)cc1 (configuration not stated) | nt | nt | nt | -6.2% | -10.8 | nt
C[C@H]1COc2cccc(N3CCCC3)c2S(=O)(=O)N1 | nt | 10.0%[46.1 µM] | nt | nt | -16.0 | nt
O=C(N/N=C/CCc1ccccc1)c1ccc(CN2c3cccc4cccc(c34)S2(=O)=O)cc1 | -19.8% | 4.8% | -15.7% | 39.8µM* | ? | -23.8%
Cc1ccc(NS(=O)(=O)c2cc(-c3cnc(C4CC4)o3)ccc2C)cc1Cl | -17.2% | ? | -23.3% | 48.0% | -64.2* | nt
O=C(Nc1cccc(Br)c1)Nc1nc2c(s1)CCCCCC2 | -20.8% | 4.3%[46.1 µM] | -16.4% | -4.5% | -86.3* | nt
COc1cccc(/C=N/NC(=O)C(C)n2nc(C)c([N+](=O)[O-])c2C)c1O (configuration not stated) | ? | ? | ? | 32.7% | 107.4 | ?

Assay outcomes (PubChem BioAssay)
